# Results from PubChem BioAssay (NCI).
# The panel holds about 79,000 compounds, 15% with a hit somewhere; the sample as a whole holds those more often. Unmarked numbers belong to inactive results. Active and inactive are the calls of the source. Rule as the data show it: active = growth inhibition above about 70%; inactive = the rest.
# Experiments:
# [1] = NCI Yeast Anticancer Drug Screen. Data for the rad52 strain (AID 147);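 also: 0% = growth of vehicle-treated control cultures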; conditions: S. cerevisiae rad52 mutant growth inhibition, active compounds read high
# Outline: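 Compounds are applied to a genetically defined yeast strain lacking normal DNA damage repair, and inhibition of growth is expressed relative to cultures given vehicle only.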
# [2] = NCI Yeast Anticancer Drug Screen. Data for the wt1 strain (AID 149);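 also: 0% = growth of vehicle-treated wt1 cultures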; conditions: S. cerevisiae wt1 strain (SPY 50644) growth inhibition, active compounds read high
# Outline: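 Growth inhibition read against vehicle controls after compound exposure of the wt1 yeast strain.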
# [3] = NCI Yeast Anticancer Drug Screen. Data for the rad50EPP+ strain (AID 151);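 also: 0% = growth of vehicle-treated control cultures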; conditions: S. cerevisiae rad50 mutant strain, active compounds read high
# Outline: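 Compounds were applied to the rad50EPP+ yeast strain, which bears a defined DNA repair alteration, and growth inhibition was determined relative to vehicle-treated cultures.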
# [4] = NCI Yeast Anticancer Drug Screen. Data for the rad50 strain (AID 155);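 also: 0% = growth of vehicle-only cultures of the same strain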; conditions: S. cerevisiae rad50 strain growth inhibition, active compounds read high
# Outline: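 Readout: growth inhibition relative to vehicle-treated cultures. Compound exposure was carried out in a genetically defined yeast strain deficient in DNA damage repair.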
# [5] = NCI Yeast Anticancer Drug Screen. Data for the mec2-1 strain (AID 157); conditions: S. cerevisiae mec2-1 strain, active compounds read high
# Outline: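 Strain: mec2-1 (DNA repair/cell cycle alteration). Compound exposure, then growth measured; inhibition expressed relative to vehicle.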
# [6] = NCI Yeast Anticancer Drug Screen. Data for the rad14 strain (AID 159);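 also: 0% = growth of vehicle-treated control cultures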; conditions: S. cerevisiae rad14 strain growth inhibition, active compounds read high
# Outline: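 Growth inhibition vs vehicle controls; genetically altered yeast strain (DNA damage repair defect) treated with test compounds.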
# [7] = NCI Yeast Anticancer Drug Screen. Data for the sgs1 mgt1 strain (AID 161);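 also: 0% = growth of cultures given vehicle only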; conditions: S. cerevisiae sgs1 mgt1 strain, active compounds read high
# Outline: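 Genetically altered yeast, compound exposure, growth inhibition relative to vehicle.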
# [8] = NCI Yeast Anticancer Drug Screen. Data for the CLN2oe strain (AID 163);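 also: 0% = growth of vehicle-only control cultures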; conditions: S. cerevisiae CLN2oe strain, active compounds read high
# Outline: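 Growth of a genetically modified yeast strain is measured after compound exposure and compared with cultures given vehicle alone.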
# [9] = NCI Yeast Anticancer Drug Screen. Data for the bub3 strain (AID 167); conditions: S. cerevisiae bub3 mutant strain, active compounds read high
# Outline: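 Readout: yeast growth inhibition, expressed relative to vehicle-only wells. The test organism is a mutant strain from a panel with lesions in DNA repair or checkpoint genes.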
# [10] = NCI Yeast Anticancer Drug Screen. Data for the wt2 strain (AID 169);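 also: 0% = growth of vehicle-treated yeast cultures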; conditions: S. cerevisiae wt2 strain growth inhibition, active compounds read high
# Outline: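 This strain belongs to a panel of yeast strains with defined genetic alterations in DNA damage repair or cell cycle control. Compounds are applied, and growth inhibition is measured against vehicle-treated cultures.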
# [11] = NCI Yeast Anticancer Drug Screen. Data for the mlh1 strain (AID 171);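 also: 0% = growth of vehicle-treated control cultures of the same strain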; conditions: S. cerevisiae mlh1 strain growth inhibition, active compounds read high
# Outline: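 Growth of the mutant yeast strain after compound exposure, expressed as inhibition relative to vehicle-only controls.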
# [12] = NCI Yeast Anticancer Drug Screen. Data for the sgs1 strain (AID 173);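 also: 0% = growth of vehicle-only control cultures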; conditions: S. cerevisiae sgs1 mutant, active compounds read high
# Outline: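 Growth of a yeast strain bearing a defined genetic alteration is measured after compound treatment. Inhibition is expressed relative to vehicle-only controls.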
# [13] = NCI Yeast Anticancer Drug Screen. Data for the mlh1 rad18 strain (AID 175); conditions: S. cerevisiae mlh1 rad18 strain growth inhibition, active compounds read high
# Outline: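 Read-out is yeast growth inhibition, calculated against vehicle-only controls. The compound was applied to a strain engineered with DNA damage repair alterations.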
# [14] = NCI Yeast Anticancer Drug Screen. Data for the rad18 strain (AID 177); conditions: S. cerevisiae rad18 mutant growth inhibition, active compounds read high
# Outline: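 Growth of the mutant yeast strain after compound exposure, normalised to vehicle-only cultures.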
# [15] = NCI Yeast Anticancer Drug Screen. Data for the cln2 rad14 strain (AID 165);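 also: 0% = growth equal to vehicle treated cultures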; conditions: S. cerevisiae cln2 rad14 strain, active compounds read high
# Outline: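 Compounds are applied to the cln2 rad14 yeast strain, and growth is then compared with that of vehicle-treated cultures to give inhibition.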
# [16] = at 5.0 µM (retest, dose inferred, filed as 0.5)
# [17] = at 50.0 µM (retest, dose inferred, filed as 5.0)
compound,measurement,setting,value
O=C1CC(=O)N(C2CCCCC2)C(=O)N1c1ccccc1S(=O)(=O)Oc1ccccc1,growth inhibition,[1]; at 1.2 µM,1%
same,growth inhibition,[1]; at 3.7 µM,3%
same,growth inhibition,[1]; at 11.0 µM,4%
same,growth inhibition,[1]; at 33.0 µM,24%
same,growth inhibition,[1]; at 100.0 µM,64%
same,growth inhibition,[2]; at 1.2 µM,1%
same,growth inhibition,[2]; at 3.7 µM,-5%
same,growth inhibition,[2]; at 11.0 µM,-14%
same,growth inhibition,[2]; at 33.0 µM,12%
same,growth inhibition,[2]; at 100.0 µM,51%
same,growth inhibition,[3]; at 1.2 µM,-22%
same,growth inhibition,[3]; at 3.7 µM,-19%
same,growth inhibition,[3]; at 11.0 µM,-16%
same,growth inhibition,[3]; at 33.0 µM,2%
same,growth inhibition,[3]; at 100.0 µM,-49%
same,growth inhibition,[4]; at 1.2 µM,-12%
same,growth inhibition,[4]; at 3.7 µM,-3%
same,growth inhibition,[4]; [16],66%
same,growth inhibition,[4]; at 11.0 µM,-12%
same,growth inhibition,[4]; at 33.0 µM,5%
same,growth inhibition,[4]; [17],99% (active)
same,growth inhibition,[4]; at 50.0 µM,38.6%
same,growth inhibition,[4]; at 100.0 µM,33%
same,growth inhibition,[5]; at 1.2 µM,11%
same,growth inhibition,[5]; at 3.7 µM,0%
same,growth inhibition,[5]; [16],69%
same,growth inhibition,[5]; at 11.0 µM,-18%
same,growth inhibition,[5]; at 33.0 µM,13%
same,growth inhibition,[5]; [17],99% (active)
same,growth inhibition,[5]; at 50.0 µM,41%
same,growth inhibition,[5]; at 100.0 µM,36%
same,growth inhibition,[6]; at 1.2 µM,-18%
same,growth inhibition,[6]; at 3.7 µM,-22%
same,growth inhibition,[6]; at 11.0 µM,-26%
same,growth inhibition,[6]; at 33.0 µM,-18%
same,growth inhibition,[6]; at 100.0 µM,18%
same,growth inhibition,[7]; [16],3%
same,growth inhibition,[7]; [17],31%
same,growth inhibition,[7]; at 50.0 µM,54.4%
same,growth inhibition,[8]; at 1.2 µM,6%
same,growth inhibition,[8]; at 3.7 µM,-1%
same,growth inhibition,[8]; at 11.0 µM,7%
same,growth inhibition,[8]; at 33.0 µM,43%
same,growth inhibition,[8]; at 100.0 µM,72% (active)
same,growth inhibition,[9]; at 1.2 µM,-13%
same,growth inhibition,[9]; at 3.7 µM,0%
same,growth inhibition,[9]; [16],25%
same,growth inhibition,[9]; at 11.0 µM,2%
same,growth inhibition,[9]; at 33.0 µM,7%
same,growth inhibition,[9]; [17],42%
same,growth inhibition,[9]; at 50.0 µM,58.4%
same,growth inhibition,[9]; at 100.0 µM,32%
same,growth inhibition,[10]; at 1.2 µM,0%
same,growth inhibition,[10]; at 3.7 µM,-33%
same,growth inhibition,[10]; at 11.0 µM,-27%
same,growth inhibition,[10]; at 33.0 µM,-3%
same,growth inhibition,[10]; at 100.0 µM,41%
same,growth inhibition,[11]; at 1.2 µM,-10%
same,growth inhibition,[11]; at 3.7 µM,-19%
same,growth inhibition,[11]; at 11.0 µM,-11%
same,growth inhibition,[11]; at 33.0 µM,7%
same,growth inhibition,[11]; at 100.0 µM,46%
same,growth inhibition,[12]; at 1.2 µM,-7%
same,growth inhibition,[12]; at 3.7 µM,-5%
same,growth inhibition,[12]; at 11.0 µM,-1%
same,growth inhibition,[12]; at 33.0 µM,20%
same,growth inhibition,[12]; at 100.0 µM,56%
same,growth inhibition,[13]; [16],61%
same,growth inhibition,[13]; [17],100% (active)
same,growth inhibition,[13]; at 50.0 µM,41.4%
same,growth inhibition,[14]; at 1.2 µM,-15%
same,growth inhibition,[14]; at 3.7 µM,-13%
same,growth inhibition,[14]; at 11.0 µM,-19%
same,growth inhibition,[14]; at 33.0 µM,-18%
same,growth inhibition,[14]; at 100.0 µM,12%
COc1ccc(/C=C(\NC(=O)c2ccccc2)C(=O)NN(C)c2ccnc3cc(Cl)ccc23)cc1OC,growth inhibition,[1]; at 1.2 µM,3%
same,growth inhibition,[1]; at 3.7 µM,1%
same,growth inhibition,[1]; at 11.0 µM,12%
same,growth inhibition,[1]; at 33.0 µM,5%
same,growth inhibition,[1]; at 100.0 µM,27%
same,growth inhibition,[2]; at 1.2 µM,-41%
same,growth inhibition,[2]; at 3.7 µM,0%
same,growth inhibition,[2]; at 11.0 µM,3%
same,growth inhibition,[2]; at 33.0 µM,11%
same,growth inhibition,[2]; at 100.0 µM,15%
same,growth inhibition,[3]; at 1.2 µM,4%
same,growth inhibition,[3]; at 3.7 µM,20%
same,growth inhibition,[3]; at 11.0 µM,78% (active)
same,growth inhibition,[3]; at 33.0 µM,90% (active)
same,growth inhibition,[3]; at 100.0 µM,78% (active)
same,growth inhibition,[4]; at 1.2 µM,-1%
same,growth inhibition,[4]; at 3.7 µM,7%
same,growth inhibition,[4]; [16],0%
same,growth inhibition,[4]; at 11.0 µM,19%
same,growth inhibition,[4]; at 33.0 µM,30%
same,growth inhibition,[4]; [17],30%
same,growth inhibition,[4]; at 50.0 µM,86.5% (active)
same,growth inhibition,[4]; at 100.0 µM,36%
same,growth inhibition,[5]; at 1.2 µM,-2%
same,growth inhibition,[5]; at 3.7 µM,-3%
same,growth inhibition,[5]; [16],-12%
same,growth inhibition,[5]; at 11.0 µM,0%
same,growth inhibition,[5]; at 33.0 µM,11%
same,growth inhibition,[5]; [17],-14%
same,growth inhibition,[5]; at 50.0 µM,28.6%
same,growth inhibition,[5]; at 100.0 µM,10%
same,growth inhibition,[6]; at 1.2 µM,2%
same,growth inhibition,[6]; at 3.7 µM,5%
same,growth inhibition,[6]; at 11.0 µM,8%
same,growth inhibition,[6]; at 33.0 µM,8%
same,growth inhibition,[6]; at 100.0 µM,6%
same,growth inhibition,[7]; [16],-6%
same,growth inhibition,[7]; [17],-6%
same,growth inhibition,[7]; at 50.0 µM,73.1% (active)
same,growth inhibition,[8]; at 1.2 µM,-2%
same,growth inhibition,[8]; at 3.7 µM,6%
same,growth inhibition,[8]; at 11.0 µM,38%
same,growth inhibition,[8]; at 33.0 µM,48%
same,growth inhibition,[8]; at 100.0 µM,58%
same,growth inhibition,[15]; [16],28%
same,growth inhibition,[15]; [17],5%
same,growth inhibition,[15]; at 50.0 µM,55.4%
same,growth inhibition,[10]; at 1.2 µM,-1%
same,growth inhibition,[10]; at 3.7 µM,4%
same,growth inhibition,[10]; at 11.0 µM,31%
same,growth inhibition,[10]; at 33.0 µM,36%
same,growth inhibition,[10]; at 100.0 µM,27%
same,growth inhibition,[11]; at 1.2 µM,-2%
same,growth inhibition,[11]; at 3.7 µM,1%
same,growth inhibition,[11]; at 11.0 µM,6%
same,growth inhibition,[11]; at 33.0 µM,15%
same,growth inhibition,[11]; at 100.0 µM,25%
same,growth inhibition,[12]; at 1.2 µM,0%
same,growth inhibition,[12]; at 3.7 µM,3%
same,growth inhibition,[12]; at 11.0 µM,7%
same,growth inhibition,[12]; at 33.0 µM,21%
same,growth inhibition,[12]; at 100.0 µM,31%
same,growth inhibition,[13]; [16],0%
same,growth inhibition,[13]; [17],1%
same,growth inhibition,[13]; at 50.0 µM,87.1% (active)
same,growth inhibition,[14]; at 1.2 µM,2%
same,growth inhibition,[14]; at 3.7 µM,5%
same,growth inhibition,[14]; at 11.0 µM,11%
same,growth inhibition,[14]; at 33.0 µM,41%
same,growth inhibition,[14]; at 100.0 µM,50%
